Data on 47 compounds can be found in PubChem BioAssay AID2417 (National Center for Advancing Translational Sciences (NCATS), 2010).

Each structure is given as a SMILES string. The whole screen tested about 140,000 compounds, of which about 4,300 (3.1%) were called active. Inconclusive results (about 21%) are left out. The sample as a whole holds a higher share of actives than the screen did. A number with no mark means an inactive call.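 How the source made its calls: active means readout at or below -70, meaning at least 70% loss of cells showing the perinucleolar compartment, a nuclear body marking cancer cells; inconclusive means readout between -30 and a set limit; inactive means the rest.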

The nature of this assay: High Content Assay for Compounds that inhibit the Assembly of the Perinucleolar Compartment.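 Further: plate controls were DMSO wells for no effect and camptothecin positive control wells for full effect.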 The following applies: PC3M PTB-GFP, PNC prevalence imaging, 16 h; at 10 µM; active compounds read low. The essentials: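 PC3M cells stably expressing PTB-GFP, 750–1000 cells/well, treated 16 h at 37 °C with compound (23 nl of library stock), in duplicate. After paraformaldehyde fixation and Hoechst stain, imaged at 20x; PNC prevalence scored by image analysis.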
With `O=C(C(Cl)Cl)N1CCN(c2ccccn2)CC1`, the activity change (PNC), negative = inhibition was 42.3%. Regarding `COc1ccc(C(=O)NNC(=S)NC(=O)c2ccccc2[N+](=O)[O-])cc1`, the activity change (PNC), negative = inhibition is -4%. On to `Clc1ccc(CSc2nnc(/C=C/c3ccccc3)o2)c(Cl)c1`, for which the activity change (PNC), negative = inhibition is -87.5% (active).

On to `CC(=O)Nc1ccc(N2C(=O)C3C4CC(=O)C(c5ccccc54)C3C2=O)cc1` (configuration not stated), for which the activity change (PNC), negative = inhibition is 13.1%. Regarding `CC(OC(=O)c1ccccc1N1C(=O)C2C3CCC(C3)C2C1=O)C(=O)c1ccccc1` (configuration not stated), the activity change (PNC), negative = inhibition is -15.7%. As for `O=C(CN1C(=O)NC2(CCCCCC2)C1=O)NCc1cccs1`, the activity change (PNC), negative = inhibition is -4.41%.

`CCNc1nc(NC(C)C)nc(N2CC(=O)N(CC(=O)OCC)C2=N)n1`: the activity change (PNC), negative = inhibition is 3.87%. The result for `COc1ccccc1N1CCN(C(=O)c2cc(-c3ccc(Br)cc3)on2)CC1` reads 15.5%.

`CCC(=O)NCCc1nc2ccccc2n1CC`: the activity change (PNC), negative = inhibition is 14%.

Regarding `Cc1ccsc1C(=O)N/N=C/c1ccc([N+](=O)[O-])cc1`, the activity change (PNC), negative = inhibition is -4.41%.

Regarding `CCCCCOc1ccc(CSC2=NCCN2)cc1[N+](=O)[O-]`, the activity change (PNC), negative = inhibition is -84.7% (active). `O=C(O)CSCC(=O)Nc1cccc(C(F)(F)F)c1`: the activity change (PNC), negative = inhibition is -17.2%. Then `COc1ccc(CCNC(=O)COC(=O)C2CCCCC2)cc1`, with 43.3%. Take `CCCCN(CC)C(=O)c1ccc2c(c1)OCO2`: the activity change (PNC), negative = inhibition was 21.9%. The result for `COc1ccccc1NC(=O)CCCc1c[nH]c2ccccc12` reads -4.48%.

For the compound `Cc1cc(C)cc(NC(=O)N2CCC(NC(=O)c3ccc(F)cc3)CC2)c1`, the activity change (PNC), negative = inhibition was -20.1%. For the compound `CC(C)n1c(C(O)c2ccccc2)nc2ccccc21` (configuration not stated), the activity change (PNC), negative = inhibition was 24.7%. Turning to `COc1ccc(NC(=O)c2sccc2SCC#N)cc1`, the activity change (PNC), negative = inhibition was -88.1% (active). As to `CC(OC(=O)CNS(=O)(=O)/C=C/c1ccccc1)C(=O)Nc1ccc(S(=O)(=O)N2CCCC2)cc1` (configuration not stated), the activity change (PNC), negative = inhibition was 64.4%. For `C=C(C)C1CC=C(C)/C(=N\NC(=O)CNc2ccccc2OC)C1` (configuration not stated), the activity change (PNC), negative = inhibition is -81.8% (active). As to `COC(=O)c1cc(C(=O)OC)cc(N2C(=O)CC(N3CCN(c4ccccc4)CC3)C2=O)c1` (configuration not stated), the activity change (PNC), negative = inhibition is -94.7% (active). In the case of `COc1ccc(-c2nc(CS(=O)CC(=O)NCc3ccccn3)c(C)o2)cc1` (configuration not stated), the activity change (PNC), negative = inhibition was -19.8%.

As to `COc1ccc(Nc2cc(C)nc(-n3nc(C)cc3C)n2)cc1`, the activity change (PNC), negative = inhibition is -93.3% (active). Consider `O=C(Nc1ccc([N+](=O)[O-])cc1)C1(c2ccccc2)CCOCC1`, for which the activity change (PNC), negative = inhibition was 5.8%. Then `Cc1nn(Cc2ccc(F)cc2)c(C)c1NC(=O)c1cccnc1Cl`, with -102% (active); and `CNC(=S)N1CCN(c2ccccn2)CC1`, with -10.5%; and `O=C(Nc1ccc(N2C(=O)c3cccc4cccc(c34)C2=O)cc1)c1ccc(N2CCCCC2)c([N+](=O)[O-])c1`, with 12%. For the compound `O=C(CN1C(=O)/C(=C\c2ccc(C(F)(F)F)cc2)Sc2ccccc21)NCc1ccco1`, the activity change (PNC), negative = inhibition is 37.6%. As for `COCCNC(=O)c1ccc(N2CCC3(CC2)OCCO3)c([N+](=O)[O-])c1`, the activity change (PNC), negative = inhibition is -24.5%. Consider `Cc1cccc(NC(=O)C2CCN(S(=O)(=O)c3cccc4cccnc34)CC2)c1`, for which the activity change (PNC), negative = inhibition is 20.6%. As to `CNC(=O)/C(C#N)=C/c1c(F)cccc1Cl`, the activity change (PNC), negative = inhibition was 52.2%.

On to `Cc1onc(-c2ccccc2)c1C(=O)NNC(=S)NC(=O)c1ccc(F)cc1`, for which the activity change (PNC), negative = inhibition is 19.1%. As for `C=CCOc1ccc(/C=N/n2cncn2)cc1OC`, the activity change (PNC), negative = inhibition was 5.24%. For `COc1ccc(S(=O)(=O)N2CCC(C(=O)N3CCOCC3)CC2)cc1OC`, the activity change (PNC), negative = inhibition was -7.88%. Take `COc1cccc(NC(=O)CN(C)S(=O)(=O)c2ccc(C)cc2)c1`: the activity change (PNC), negative = inhibition was -3.49%. As to `Cc1ccc(Cn2c(NC(=O)c3ccco3)nc3ccccc32)cc1`, the activity change (PNC), negative = inhibition is 2.65%. Then `Cc1cc(C)c2c(n1)sc1c(=O)n(-c3ccccc3)c(=O)[nH]c12`, with 19.8%. Regarding `O=C(Nc1cccc2cccnc12)c1cccc(N2C(=O)CCC2=O)c1`, the activity change (PNC), negative = inhibition was -100% (active). Take `CCOC(=O)c1ccc(NC(=O)CSc2ncccn2)cc1`: the activity change (PNC), negative = inhibition was -27.8%. As for `Fc1ccc(N2N=C(c3cccs3)CC2c2ccco2)c(F)c1` (configuration not stated), the activity change (PNC), negative = inhibition was 17.8%.

On to `CC(C)(C)NCCCOc1ccc(Cl)cc1C(C)(C)C`, for which the activity change (PNC), negative = inhibition was -102% (active). Take `Cc1ccc(C(=O)CNc2ccc(F)cc2)cc1`: the activity change (PNC), negative = inhibition is 23.7%. Turning to `CCOC(=O)COc1ccc([N+](=O)[O-])cc1`, the activity change (PNC), negative = inhibition was 14.3%. In the case of `COc1cccc(N2CCN(C3CC(=O)N(c4ccc(Cl)cc4)C3=O)CC2)c1` (configuration not stated), the activity change (PNC), negative = inhibition is -3.5%. The result for `S=C(NCc1ccc(Cl)cc1)NC1CCCCC1` reads 32.1%. Then `Cc1cc(N2CCOCC2)nc(-c2ccc(Br)cc2)n1`, with -19.2%. With `COC(=O)c1sccc1NC(=O)COc1ccc(Cl)cc1`, the activity change (PNC), negative = inhibition is -3.53%.
